Here are results for 14 compounds from PubChem BioAssay (NCI).

Each structure is given as a SMILES string. About 83,000 compounds went through this panel and 20% of them were active in at least one assay; those are over-represented in the sample as a whole.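 Single-concentration screen, 48 h exposure, 96-well plates. Endpoint: percent growth. Below 10 = active.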 Unmarked numbers belong to inactive results. Calls of active or inactive are those of the source.

Among the test systems are SR leukemia; RPMI-8226 leukemia; OVCAR-8 ovarian; OVCAR-5 ovarian; OVCAR-4 ovarian; SK-OV-3 ovarian; IGROV1 ovarian; OVCAR-3 ovarian; HS 578T breast; NCI/ADR-RES ovarian.
Assay in all cases: NCI-60 one-dose screen, 48 h (100 = growth as untreated, 0 = no growth, -100 = all killed)
Holding throughout (conditions): 10 µM unless noted

As to `CN(C)c1ccc(/C=C/C(=O)c2ccccc2)cc1`, the growth was 25.1% with SR leukemia; 76.4% in the assay on RPMI-8226 leukemia; 93.1% in the assay with OVCAR-8 ovarian; 113% with OVCAR-5 ovarian; 101% in the assay with OVCAR-4 ovarian; 96.9% with SK-OV-3 ovarian. Also, the growth with IGROV1 ovarian is 99.2%; with OVCAR-3 ovarian it was 90.2%; in the assay with HS 578T breast it was 98.4%.
Turning to `COc1ccc(C(c2cc(OC)c(OC)c(OC)c2)N2CCCC2)cc1` (stereo not given), the growth was 23.9% in the assay with SR leukemia; 97.4% in the assay on RPMI-8226 leukemia; 95.6% with OVCAR-8 ovarian; 92.6% with OVCAR-5 ovarian; 101% with OVCAR-4 ovarian; 77.5% in the assay on SK-OV-3 ovarian. Besides, the growth in the assay with IGROV1 ovarian was 82.9%; in the assay on OVCAR-3 ovarian, 66.6%; in the assay with HS 578T breast, 80.4%.
Consider `COc1ccc(-c2ccc(-c3ccc(C(=N)N)cn3)s2)cc1`, for which the growth with SR leukemia was 3.22% (active); in the assay on RPMI-8226 leukemia, 20.1%; with OVCAR-8 ovarian, 65.2%; in the assay with OVCAR-5 ovarian, 92.5%; in the assay on OVCAR-4 ovarian it was 113%; in the assay on SK-OV-3 ovarian it was 90.6%. The growth in the assay on IGROV1 ovarian is 89%; in the assay on OVCAR-3 ovarian, 83.9%; with HS 578T breast, 97.4%.
As for `CC(C)(C)c1cc(C=Nc2cccc(C(F)(F)F)c2)c(O)c(C(C)(C)C)c1`, the growth with SR leukemia was 77.7%; with RPMI-8226 leukemia, 74.5%; with OVCAR-8 ovarian, 88.1%; in the assay on OVCAR-5 ovarian, 105%; in the assay with OVCAR-4 ovarian, 97.3%; in the assay with SK-OV-3 ovarian, 100%. Moreover, the growth in the assay with IGROV1 ovarian is 105%; in the assay with OVCAR-3 ovarian, 95%; in the assay with HS 578T breast, 102%.
`O=C(c1ccc(Cl)cc1Cl)N1c2ccccc2Sc2ccccc21`: the growth is 32.2% in the assay on SR leukemia; 55.3% in the assay on RPMI-8226 leukemia; 50.7% in the assay on OVCAR-8 ovarian; 71.4% in the assay with OVCAR-5 ovarian; 81.9% in the assay on OVCAR-4 ovarian; 69.1% in the assay on SK-OV-3 ovarian. Besides, the growth was 60.9% in the assay on IGROV1 ovarian, 58.9% with OVCAR-3 ovarian and 95.9% in the assay with HS 578T breast.
Take `CN1CCN(Cc2cc(NC(=O)c3cccc(C#Cc4cccc5[nH]nc(N)c45)c3)cc(C(F)(F)F)c2)CC1`: the growth was -28.7% (active) in the assay with SR leukemia; 11.2% in the assay with RPMI-8226 leukemia; 41% with OVCAR-8 ovarian; 36.1% in the assay with OVCAR-5 ovarian; 24.8% with OVCAR-4 ovarian; 81.6% in the assay on SK-OV-3 ovarian. For the same compound, the growth with IGROV1 ovarian is 11.1%; in the assay with OVCAR-3 ovarian, 64.1%; in the assay with HS 578T breast, 22.3%; in the assay on NCI/ADR-RES ovarian, 50.8%.
Take `COc1ccc(C2=NN(C(C)=O)C(c3ccc(Oc4ccnc5cc(Cl)ccc45)c(OC)c3)C2)cc1` (stereo not given): the growth was 74.4% with SR leukemia; 77.1% in the assay with RPMI-8226 leukemia; 24% in the assay on OVCAR-8 ovarian; 84.4% in the assay on OVCAR-5 ovarian; -17.2% (active) in the assay with OVCAR-4 ovarian; 24.5% with SK-OV-3 ovarian. Also, the values for the growth in the assay with IGROV1 ovarian, with OVCAR-3 ovarian and in the assay with HS 578T breast were 79.7%, 37.1% and 58.9%, respectively.
For `CCCCN1C(=O)/C(=c2\sc3n(c2=O)NC2C(N=3)N(CC)C(=O)N2CC)c2ccccc21` (stereo not given), the growth in the assay with SR leukemia is 24.5%; in the assay with RPMI-8226 leukemia it was 60.2%; in the assay on OVCAR-8 ovarian, 36.2%; in the assay on OVCAR-5 ovarian, 48.4%; in the assay on OVCAR-4 ovarian, 50.8%; with SK-OV-3 ovarian, 77.2%. In addition, the growth with IGROV1 ovarian is 47%; in the assay with OVCAR-3 ovarian, 0.018% (active); in the assay on HS 578T breast, 40.2%.
Take `Clc1nn2c(Cn3cnc4c(NCc5ccccc5)ncnc43)nnc2c2ccccc12`: the growth in the assay with SR leukemia is 17.2%; in the assay with RPMI-8226 leukemia it was 37.7%; with OVCAR-8 ovarian, 33.2%; with OVCAR-5 ovarian, 74.2%; in the assay on OVCAR-4 ovarian, 37.9%; in the assay on SK-OV-3 ovarian, -18.5% (active). The growth is 24.8% with IGROV1 ovarian, 45.8% in the assay with OVCAR-3 ovarian and 40.1% in the assay with HS 578T breast.
As to `C=CC1(C)C(O[Si](C)(C)C(C)(C)C)CC2C3OC(=O)NC31c1cccc3c1[C@H](C(=O)N3C)C2(C)C` (stereo not given in full), the growth with SR leukemia was 24.4%; with RPMI-8226 leukemia it was 7.41% (active); in the assay with OVCAR-8 ovarian, 55.1%; with OVCAR-5 ovarian, 75.8%; in the assay on OVCAR-4 ovarian, 55.1%; in the assay on SK-OV-3 ovarian, 86.6%. For the same compound, the growth is 80.9% in the assay on IGROV1 ovarian, 52.7% with OVCAR-3 ovarian and 79.2% in the assay with HS 578T breast.
As to `CCOC(=O)N1CCN(S(=O)(=O)c2oc(-c3ccc(Cl)cc3)nc2C#N)CC1`, the growth in the assay on SR leukemia is 4.64% (active); with RPMI-8226 leukemia, 67.3%; in the assay on OVCAR-8 ovarian it was 70.8%; with OVCAR-5 ovarian, 106%; with OVCAR-4 ovarian, 103%; with SK-OV-3 ovarian it was 102%. Moreover, the growth is 87.9% in the assay on IGROV1 ovarian, 32.2% in the assay on OVCAR-3 ovarian and 102% in the assay with HS 578T breast.
With `CN(C)c1ccc(/C=C/C(=O)c2ccc(Nc3nc(Nc4ccc(F)cc4)nc(Nc4ccc(Cl)cc4)n3)cc2)cc1`, the growth is 4.77% (active) in the assay with SR leukemia; 30.5% in the assay with RPMI-8226 leukemia; 48.8% in the assay with OVCAR-8 ovarian; 74.2% in the assay on OVCAR-5 ovarian; 76.5% with OVCAR-4 ovarian; 108% with SK-OV-3 ovarian. Besides, the growth in the assay with IGROV1 ovarian was 72.4%; in the assay with OVCAR-3 ovarian, 89.2%; with HS 578T breast, 77.2%; in the assay on NCI/ADR-RES ovarian, 66.4%.
Turning to `CCCCCn1sc(=O)n(Cc2ccc(CNC(=O)OCc3ccc4c(Cl)cc(Cl)c(O)c4n3)cc2)c1=O`, the growth with SR leukemia was 64.3%; in the assay on RPMI-8226 leukemia it was 60.6%; with OVCAR-8 ovarian, 42.3%; in the assay on OVCAR-5 ovarian, 90%; in the assay on OVCAR-4 ovarian it was 66.4%; in the assay on SK-OV-3 ovarian, 96%. In addition, the growth is 53.5% with IGROV1 ovarian, 69.8% in the assay with OVCAR-3 ovarian, 70.9% in the assay with HS 578T breast and 9.85% (active) in the assay on NCI/ADR-RES ovarian.
For `N/C(=N\c1nc2ccccc2s1)NC(=NC1CCCCC1)NC1CCCCC1`, the growth is 8.88% (active) in the assay on SR leukemia; -30.4% (active) in the assay with RPMI-8226 leukemia; 4.41% (active) in the assay with OVCAR-8 ovarian; 24.6% with OVCAR-5 ovarian; 26.7% in the assay on OVCAR-4 ovarian; 74.9% in the assay with SK-OV-3 ovarian. In addition, the growth is 14.4% in the assay on IGROV1 ovarian, 57.6% with OVCAR-3 ovarian, 37.8% in the assay on HS 578T breast and 15% with NCI/ADR-RES ovarian.
